# Measurements published in PubChem BioAssay (NCATS).
# Inconclusive results are not listed. Active and inactive are the calls of the source. Calls follow the shape of the dose curve; as a rule, active = well fitted cell-killing curve with a large enough effect; inconclusive = small, poorly fitted or top-dose-only effect, or effect the other way; inactive = no such curve, though single readings can be large or run the other way.
# Assay: qHTS assay to identify small molecule inhibitors of chordoma cells - UCH-1 (AID 1259355); also: nearly all actives have a fitted effect of over 55% in size
# Conditions: UCH-1 chordoma viability, CellTiter-Glo, 48 h, combination, with auranofin plus four topoisomerase inhibitors; series mostly up to 46.1 µM; activity, negative = inhibition: at the top concentration
# Procedure, shortened: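 A 48hr growth-inhibition format: each drug tested at 15 concentrations together with added auranofin, camptothecin, doxorubicin, rubitecan and topotecan, with cell viability quantified as CellTiter-Glo luminescence.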
# % is scaled to controls: 0 for no effect and ±100 for the full control effect.
row,SMILES,"activity, negative = inhibition"
1,C[C@@H]1NC(=O)[C@@H](N)CNC(=O)[C@H](C2CCNC(N)=N2)NC(=O)/C(=C/NC(N)=O)NC(=O)[C@H](CNC(=O)C[C@@H](N)CCCN)NC1=O (some centres not stated),-4.66% (inactive)
2,CCOC(=O)c1c[nH]c2cc(OCC(C)C)c(OCC(C)C)cc2c1=O,-5.72% (inactive)
3,COc1ccc2c(c1)OC(C)(C)C(c1ccccc1)C2c1ccc(OCCN2CCCC2)cc1 (configuration not stated),-37.4% (inactive)
4,C[C@@](Cc1ccc(O)c(O)c1)(NN)C(=O)O,20.2% (inactive)
5,COC1[C@@H](O[C@@H]2O[C@H](C)[C@@H](O[C@H]3C[C@@](C)(O)[C@H](OC(=O)CC(C)C)[C@H](C)O3)[C@H](N(C)C)[C@H]2O)[C@@H](CC=O)C[C@@H](C)[C@@H](O)/C=C/C=C/C[C@@H](C)OC(=O)C[C@H]1OC(C)=O (some centres not stated),-37.3% [at 20.6 µM] (inactive)
6,C[Si](C)(C)O[Si](C)(C)C,-27.5% (inactive)
7,CO[C@H]1C[C@H](O[C@H]2[C@H](C)[C@@H](O[C@@H]3O[C@H](C)C[C@H](N(C)C)[C@H]3O)[C@@H](C)C[C@]3(CO3)C(=O)[C@H](C)[C@@H](O)[C@@H](C)[C@@H](C)OC(=O)[C@@H]2C)O[C@@H](C)[C@@H]1O,-27.9% [at 20.6 µM] (inactive)
8,CCCCC(=O)O[C@H]1CC[C@H]2[C@@H]3CCc4cc(O)ccc4[C@H]3CC[C@]12C,-17.3% (inactive)
9,Cc1ncc(C[n+]2csc(CCOP(=O)(O)O)c2C)c(N)n1,-2.83% (inactive)
10,O=S(=O)(O)CCCS(=O)(=O)O,-5.09% (inactive)
11,O=C1NC(=O)[C@H]2[C@@H]1[C@@H]1C=C[C@H]2C1,0.584% (inactive)
12,CN1CCC(OC(=O)C(Oc2ccc(Cl)cc2)Oc2ccc(Cl)cc2)CC1,-2.89% (inactive)
